# Experimental data reported in PubChem BioAssay (NCATS).
# Records with an inconclusive call do not appear. Unmarked numbers belong to inactive results. The source made the active and inactive calls. Calls come from the whole dose curve; as a rule, active = well fitted inhibition curve with a large enough effect; inconclusive = small, poorly fitted or top-dose-only effect; inactive = flat fitted curve, though single readings scatter.
# Tested on: HaCat
# Assay: Cytotoxic Profiling of Annotated Libraries Using Quantitative High-Throughput Screening (AID 1296008); note: nearly all actives have a fitted effect of over 60% in size
# Details: Five cell lines viability, CellTiter-Glo ATP luminescence, 48-72 h; max response: hits give low values
# Method in brief: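 Cells exposed to compounds for 48 or 72 hr at 37 degrees Celsius. Viability read as ATP-coupled luminescence with CellTiter-Glo after 10 min at room temperature.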
# % is set by controls: 0 for no effect and ±100 for the full control effect; potency is the fitted concentration of half-maximal effect.
Structure (SMILES),Potency,max response [%],outcome
CS(=O)(=O)N1CCC(NC(=O)c2[nH]ncc2NC(=O)c2c(Cl)cccc2Cl)CC1,4.61 µM (active),–,–
CC(=O)c1c(O)cc(O[C@@H]2O[C@H](CO)[C@@H](O)[C@H](O)[C@H]2O)cc1O,–,-1.69,–
COc1ccc([C@H]2CNC(=O)C2)cc1OC1CCCC1,–,-27.2,–
CCC(COC)n1nnc2c(Nc3ccc(OC)cc3C)nc(C)cc21 (stereo unspecified),–,-0.414,–
C[C@H]1CC[C@@]2(OC1)O[C@H]1CC3C4CC[C@H]5C[C@@H](O)[C@H](O)C[C@]5(C)C4=CC(=O)[C@]3(C)[C@H]1[C@@H]2C (stereo partly specified),–,-0.134,–
CC(C)c1cc(C(=O)N2CC[C@H](NC(=O)C3CC3)C2)n[nH]1,–,–,inactive
CC[C@H]1OC(=O)[C@H](C)[C@@H](O[C@H]2C[C@@](C)(OC)[C@@H](O)[C@H](C)O2)[C@H](C)[C@@H](O[C@@H]2O[C@H](C)C[C@H](N(C)C)[C@H]2O)[C@](C)(O)C[C@@H](C)C(=O)[C@H](C)[C@H]2OC(=O)O[C@@]21C,–,-4.77,–
Cc1cc(C(=O)N2CCCCc3ccccc32)ccc1CNC(=O)N1CCC[C@H]1C(=O)N(C)C,–,-11,–
C[C@@H]1CC[C@]2(C(=O)O)CC[C@]3(C)C(=CCC4[C@@]5(C)CC[C@H](O)C(C)(C)C5C(O)C[C@]43C)[C@@H]2[C@]1(C)O (stereo partly specified),–,-8.55,–
CC1CCC2(C(=O)O)CCC3(C)C(=CCC4C5(C)CCC(O)C(C)(CO)C5CCC43C)C2C1(C)O (stereo unspecified),–,1.16,–
CC1CCC2C(C(=O)O)=COC(O[C@@H]3O[C@H](CO)[C@@H](O)[C@H](O)[C@H]3O)C12 (stereo partly specified),–,-2.91,–
